miR-21 act: qHTS Assay for Modulators of miRNAs and/orActivators of miR-21 | HeLa miR-21 FLuc reporter, luciferase, 48 h | Potency, µM (highest dose often 38.3 µM), for the others: at the top dose activity change, positive = activation, usual class: activators | 340,000 tested, under 10 active | AID 2288, 2010;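 further: % of control where 0% means no effect; miR-21 action dims this reporter so a rising signal means less miR-21 action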
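HeLa miR-21-FLuc reporter line, endogenous miR-21; 2000 cells/well in DMEM/10% FBS; compound titration up to ~40uM final, 48 h, 37 degree Celsius; luciferase detection reagent, 15 min lysis, CCD luminescence.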
p53 reactivator: qHTS assay for re-activators of p53 using a Luc reporter | H1299 p53-A138V BP100-luciferase reporter, luminescence, 24 h | Potency, µM (doses to about 92.2 µM), for the others: top-dose activity change, positive = activation, hits mostly activators | 0.063% of 320,000 active | AID 504706, 2011; further: potency means the concentration at half of the fitted maximal effect; % of control where 0% means no effect; nearly all actives have a fitted effect of over 45% in size
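H1299 (p53-null), stable ts p53-A138V + BP100-Luc; 1000 cells/well, Opti-MEM/10% FBS; cpd 4 pt, 1:5; 24 h, 37 deg C, 5% CO2; detection reagent 10 min RT; luminescence.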
ClpP mod: qHTS Assay for Activators of ClpP. purified B. subtilis ClpP, FRET peptide cleavage, 20 min. Potency, µM (top dose mostly 57.5 µM), for inactives: top-dose activity change, negative = active. AID 651965, 2013. ATP-dependent Clp protease proteolytic subunit (Bacillus subtilis (strain 168)), P80244. 1.9% of 340,000 active; active means well fitted falling curve with a large enough effect; inconclusive means small, poorly fitted or top-dose-only effect; inactive means no such curve, though single readings can be large or run the other way; further: potency means the concentration at half of the fitted maximal effect; the source files actives as falling curves though it sought activators and does not explain the sign; nearly all actives have a fitted effect of over 65% in size
Target sequence (P80244 whole entry, looked up): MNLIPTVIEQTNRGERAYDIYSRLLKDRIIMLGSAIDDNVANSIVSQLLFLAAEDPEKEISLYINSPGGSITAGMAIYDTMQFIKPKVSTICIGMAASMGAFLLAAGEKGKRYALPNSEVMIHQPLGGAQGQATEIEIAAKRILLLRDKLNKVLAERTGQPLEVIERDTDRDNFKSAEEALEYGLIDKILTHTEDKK
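FRET quenching reversal measured ClpP activation: 10 microg/mL B. subtilis ClpP at pH 8 with the FRET-FV decapeptide, read at 430 nm after 320 nm excitation. The 20-min minus 0-min signal was scaled between DMSO/no-enzyme wells and ADEP (5.8 microM final).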
A549 tox-1: Nrf2 qHTS screen for inhibitors: counterscreen for cytotoxicity; 0.16% of 390,000 active; Potency, µM (top dose mostly 46 µM), for the others: top-dose activity change, negative = cytotoxicity, actives largely listed as inhibitors; AID 504648, 2011; A549 ARE-Fluc cells, CellTiter-Fluor viability, 18-24 h; further: potency means the concentration at half of the fitted maximal effect; on the % scale 0 is the no-effect control and ±100 the full control effect
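A549 ARE-Fluc cells in 5% FBS OPTI-MEM, 5000 cells/well, rested 2 h then exposed to compounds in concentration-response for 18-24 h at 37 °C. Viability by CellTiter-Fluor fluorescence (Ex 405/Em 525) after 30 min; luciferase luminescence (BugLite, 15 min, RT) read afterwards.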
Nrf2 activator: qHTS of Nrf2 Activators | AREc32 ARE-luciferase reporter (MCF7-derived line), luminescence, 24 h | Potency, µM (top dose mostly 46.1 µM), for the others: at the highest dose activation, hits mostly activators | 0.31% of 410,000 active; further: potency means the concentration at half of the fitted maximal effect; % of control where 0% means no effect; nearly all actives have a fitted effect of over 65% in size
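Quantitative high-throughput format: AREc32 reporter cells, 1000 per well, received compound by pin transfer and were incubated 24 hr at 37 deg C, 5% CO2, before Steady-Glo luminescence detection.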
Nrf2 block: Nrf2 qHTS screen for inhibitors; A549 ARE-Fluc reporter, luciferase luminescence, 18-24 h; Potency, µM (doses to about 46 µM), for the others: at the top dose activity change, negative = inhibition, hits mostly inhibitors; 2.1% of 360,000 active; further: potency means the concentration at half of the fitted maximal effect; on the % scale 0 is the no-effect control and ±100 the full control effect; nearly all actives have a fitted effect of over 60% in size
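Nrf2 function is reported as luminescence of an ARE-controlled luciferase in A549 cells. Compounds were tested at several concentrations, and a CellTiter-Fluor read on the same wells flagged cytotoxicity.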
FLuc enzyme inh: Nrf2 qHTS screen for inhibitors: Purified Fluc Biochemical Counterscreen for Hit Validation | purified firefly luciferase, luminescence inhibition | 4% of 1,400 active | Potency, µM (doses to about 57.5 µM), for the others: at the highest dose activity change, negative = inhibition, hits mostly inhibitors | AID 720522, 2013 | shares compounds with Nrf2 block; further: potency means the concentration at half of the fitted maximal effect; on the % scale 0 is the no-effect control and ±100 the full control effect; nearly all actives have a fitted effect of over 65% in size
Target sequence (P08659 whole entry, looked up): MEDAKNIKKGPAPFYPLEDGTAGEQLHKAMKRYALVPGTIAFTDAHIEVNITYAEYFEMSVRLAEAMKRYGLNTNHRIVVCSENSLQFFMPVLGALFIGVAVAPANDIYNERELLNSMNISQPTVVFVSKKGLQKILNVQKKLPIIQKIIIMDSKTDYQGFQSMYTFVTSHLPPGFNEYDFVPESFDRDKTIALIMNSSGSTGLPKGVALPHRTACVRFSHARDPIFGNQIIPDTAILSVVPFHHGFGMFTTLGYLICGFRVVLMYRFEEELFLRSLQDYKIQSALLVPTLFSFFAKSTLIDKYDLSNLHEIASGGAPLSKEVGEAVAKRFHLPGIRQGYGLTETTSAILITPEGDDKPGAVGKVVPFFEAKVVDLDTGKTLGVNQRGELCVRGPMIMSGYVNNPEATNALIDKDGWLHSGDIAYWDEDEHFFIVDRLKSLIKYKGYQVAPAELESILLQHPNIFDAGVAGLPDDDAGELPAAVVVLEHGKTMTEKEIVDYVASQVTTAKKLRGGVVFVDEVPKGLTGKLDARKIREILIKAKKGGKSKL
A549 tox-2: Nrf2 qHTS screen for inhibitors: A549 ARE-Fluc Cytotoxicity Counterscreen for Hit Validation; AID 720523, 2013; 2% of 1,400 active; A549 ARE-Fluc cells, cytotoxicity counterscreen; Potency, µM (doses to about 46.1 µM), without a hit: at the top dose activity change, negative = cytotoxicity, actives largely listed as inhibitors; shares compounds with Nrf2 block;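 further: potency means the concentration at half of the fitted maximal effect; cells exposed to compounds for 18 to 24 hours; on the % scale 0 is the no-effect control and ±100 the full control effect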
ARE-Fluc inh: Nrf2 qHTS screen for inhibitors: Nrf2 A549 ARE-Fluc Confirmation Assay for Hit Validation; shares compounds with Nrf2 block; A549 ARE-firefly luciferase reporter, luminescence; Potency, µM (doses to about 46.1 µM), for inactives: at the highest dose activity change, negative = inhibition, usual class: inhibitors; 74% of 1,400 active; further: potency means the concentration at half of the fitted maximal effect; on the % scale 0 is the no-effect control and ±100 the full control effect; nearly all actives have a fitted effect of over 65% in size
* = called active by the depositor; u = inconclusive; x = not tested or not shown. Sampled rows, rich in hits. Any-hit rate of the full collection: about 3.7%. Unless noted, the call rests on the fitted dose curve; in most records, active means well fitted curve in the direction sought with a large enough effect; inconclusive means small, poorly fitted or top-dose-only effect, or another doubt; inactive means no such curve, though single readings can be large; an effect the other way counts as inactive or inconclusive.

SMILES	miR-21 act	p53 reactivator	ClpP mod	A549 tox-1	Nrf2 activator	Nrf2 block	FLuc enzyme inh	A549 tox-2	ARE-Fluc inh
CC(C)(CNC(=O)CO/N=C1/C=C2CCC3C(C(O)C[C@@]4(C)C3CC[C@]4(O)C(=O)CO)[C@@]2(C)CC1)C(O)C(=O)O (stereo not given in full)	-31.1%	-0.5%	-1.7%	-3.0%	0.3%	1.84µM*	-1.7%	-1.7%	x
O=C(Cc1ccc(NC(=O)N2CCSc3ncccc32)cc1)NCc1ccccc1Cl	-0.3%	x	-14.8%	5.7%	4.0%	x	x	x	x
Cc1cc(C)c(C#N)c(N2CCN(c3ccccc3)CC2)n1	-6.5%	-5.6%	-15.7%	1.1%	-0.3%	2.0%	x	x	x
CCN1/C(=C/c2ccc3cccc(C)c3[n+]2CC)Sc2ccccc21	-8.5%	4.3%	-0.5%	u	-1.4%	2.59µM*	0.3%	u	2.06µM*
CCN1/C(=C/c2ccc3cc(C)cc(C)c3[n+]2CC)Sc2cc(C)ccc21	u	12.8%	1.9%	16.4µM*	0.4%	u	-11.4%	u	1.64µM*
O=C(/C=C/c1ccco1)c1ccc(O)cc1	-36.7%	u	x	x	x	x	x	x	x
CCOc1cc2ccccc2cc1C(=O)OCC(=O)Nc1ccc(Br)cc1	x	x	4.3%	x	x	x	x	x	x
Cc1cccc(CS(=O)(=O)c2ncc(Cl)c(C(=O)Nc3nnc(C(C)C)s3)n2)c1	u	-31.3%	-0.8%	u	-2.4%	0.7%	x	x	x
CCC(CC)C(=O)OCC(=O)C1(O)CCC2C3CCC4=CC(=O)CCC4(C)C3C(O)CC21C (stereo not given)	x	x	x	-5.2%	0.5%	0.326µM*	3.4%	-10.8%	0.103µM*
CC1CC2(C)C(=CC1=O)CCC1C2C(O)CC2(C)C1CCC2(O)C(=O)CO (stereo not given)	x	x	x	1.0%	-0.5%	0.116µM*	3.0%	-4.7%	0.184µM*
O=C(c1cc2nc(-c3ccc(F)cc3)cc(C(F)(F)F)n2n1)N1CCCCC1c1cccnc1 (stereo not given)	24.1%	-1.7%	-9.5%	u	5.3%	4.61µM*	-25.7%	-26.0%	6.51µM*
C[C@]12CCC(=O)C=C1CC[C@@H]1[C@@H]2[C@@H](O)C[C@@]2(C)[C@H]1CC[C@]2(O)C(=O)COC(=O)CCC(=O)O	-28.0%	-3.4%	0.4%	-9.0%	0.3%	0.326µM*	1.7%	-4.5%	0.291µM*
Cc1onc(-c2ccccc2)c1-c1ccnn1S(=O)(=O)c1ccc(Cl)cc1	2.3%	5.2%	x	1.2%	2.7%	-24.0%	x	x	x
Cc1ccc(C(=O)Oc2ccccc2N2C(=O)C3CCCCC3C2=O)cc1 (stereo not given)	-20.9%	18.5%	-3.5%	8.3%	-1.8%	1.3µM*	-1.6%	-0.1%	3.26µM*
Cc1nc(SC(C)C(=O)Nc2ccccc2Cl)cc(-c2ccccc2)n1 (stereo not given)	17.8%	x	0.1%	8.6%	-1.2%	2.4%	x	x	x
CCOC(=O)c1c(C)[nH]c(C)c1S(=O)(=O)N1CCC(C(=O)NCc2ccccc2)CC1	-5.1%	x	-0.9%	-9.8%	-0.5%	-22.2%	x	x	x
CC1CCc2c(sc(NC(=O)c3cc(-c4ccc(Br)cc4)on3)c2C(N)=O)C1 (stereo not given)	-14.0%	x	-2.8%	-1.9%	-0.8%	18.9%	x	x	x
COc1ccc2c(c1)CCc1c(C(=O)Nc3c(C)nn(Cc4ccc(Cl)cc4)c3C)noc1-2	19.1%	x	-10.0%	-1.7%	0.0%	-12.9%	x	x	x
CC(=O)OCC(=O)[C@@]1(O)CC[C@H]2[C@@H]3CCC4=CC(=O)CC[C@]4(C)[C@H]3[C@@H](O)C[C@@]21C	-25.9%	-4.2%	2.0%	-8.8%	-0.8%	0.0411µM*	2.1%	-1.7%	0.0731µM*
O=C(NCc1nnc(SCC(=O)N2CCCc3ccccc32)n1-c1ccccc1)c1cccc2ccccc12	8.0%	-23.3%	-12.9%	-11.1%	0.4%	2.59µM*	-1.1%	-18.0%	10.3µM*
CCC(C)Nc1sc(S(=O)(=O)CC)nc1S(=O)(=O)c1ccc(C)cc1 (stereo not given)	-1.4%	x	0.1%	10.5%	0.1%	-4.5%	x	x	x
CC(C)N(C(=O)Cn1cc(S(=O)(=O)Cc2ccc(Br)cc2)c2ccccc21)C(C)C	-1.9%	x	0.6%	0.9%	-0.2%	u	x	x	x
CC(=O)OCC(=O)C1(O)CCC2C3CC(F)C4=CC(=O)CCC4(C)C3C(O)CC21C (stereo not given)	x	x	x	-4.7%	-0.2%	0.0651µM*	0.7%	-12.1%	0.0184µM*
Cc1ccc(CN2c3ccccc3S(=O)(=O)c3ccccc32)cc1	u	x	u	5.4%	5.2%	-0.5%	x	x	x
Cc1cc(=O)oc2cc(NC(=O)COc3cccc(C(F)(F)F)c3)ccc12	x	4.2%	3.4%	3.7%	-0.9%	4.6%	x	x	x
CC(C)(C)NC(=O)c1ccc2nccnc2c1	-2.6%	-1.2%	-6.3%	-6.5%	-0.6%	-6.9%	x	x	x
CCN1/C(=C\c2ccc3cc(C)ccc3[n+]2CC)Sc2cc(C)c(C)cc21	x	-4.2%	1.7%	u	-0.9%	8.2µM*	-6.6%	u	1.84µM*
Cc1cc(-n2c(C)cc(C(=O)CSc3ncnc4ccccc34)c2C)no1	18.2%	19.6%	-4.5%	u	6.0%	4.61µM*	u	-1.5%	16.4µM*
CC(=O)c1ccc(N2CCN(S(=O)(=O)c3ccc(-c4cc(C(F)(F)F)on4)s3)CC2)cc1	3.3%	x	0.6%	7.6%	-0.9%	u	x	x	x

Screens from PubChem.
